From PubChem BioAssay AID1159580 (chemical genetic matrix, 2015)
About 2,000 (36%) of roughly 5,500 compounds were called active. Not shown: some 18% with an inconclusive outcome. Rule as the data show it: active = normalized growth mostly below about 0.91 (no sharp cut-off); inconclusive = no clear call, values can overlap the other calls; inactive = mostly above about 0.92. This is one part of the list.

Assay: chemical genetic growth profiling, strain panel (AID 1159580);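 also: tested at 20 µM; growth read once vehicle control cultures reached saturation at 30 °C; 1 = growth at the plate median or of vehicle wells; lower values mean less growth of the strain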
Details: growth OD

Measured: normalized growth

CC(=O)OCC(=O)[C@@]12OC3(CCCC3)O[C@@H]1CC1C3CCC4=CC(=O)C=C[C@]4(C)[C@@]3(F)[C@@H](O)C[C@@]12C (some centres not stated)
inactive: S. cerevisiae deletion strains, locus YJR075W, strain HOC1, stronger effect = lower value 1.01 | S. cerevisiae deletion strains, locus YKL009W, strain mrt4, stronger effect = lower value 0.967 | S. cerevisiae deletion strains, locus YKL068W, stronger effect = lower value 0.991 | S. cerevisiae deletion strains, locus YKL085W, strain MDH1 (second series), stronger effect = lower value 0.994 | S. cerevisiae deletion strains, locus YKL085W, strain MDH1, stronger effect = lower value 0.994 | S. cerevisiae deletion strains, locus YKL160W, strain elf1, stronger effect = lower value 1.01 | S. cerevisiae deletion strains, locus YKL190W, strain CNB1, stronger effect = lower value 0.997 | S. cerevisiae deletion strains, locus YKR001C, strain vps1, stronger effect = lower value 0.985 | S. cerevisiae deletion strains, locus YKR026C, strain gcn3, stronger effect = lower value 1.02 | S. cerevisiae deletion strains, locus YKR091W, strain srl3, stronger effect = lower value 1.01 | S. cerevisiae deletion strains, locus YLL001W, strain dnm1, stronger effect = lower value 1 | S. cerevisiae deletion strains, locus YLL026W, stronger effect = lower value 1.01 | S. cerevisiae deletion strains, locus YLL041C, strain sdh2, stronger effect = lower value 1.02 | S. cerevisiae deletion strains, locus YLR027C, strain aat2, stronger effect = lower value 1.01 | S. cerevisiae deletion strains, locus YLR039C, strain RIC1, stronger effect = lower value 0.94 | S. cerevisiae deletion strains, locus YLR058C, strain SHM2, stronger effect = lower value 1.01 | S. cerevisiae deletion strains, locus YLR102C, strain apc9, stronger effect = lower value 0.992 | S. cerevisiae deletion strains, locus YLR113W, strain HOG1, stronger effect = lower value 0.989 | S. cerevisiae deletion strains, locus YLR221C, strain rsa3, stronger effect = lower value 1.01 | S. cerevisiae deletion strains, locus YLR258W, strain gsy2, stronger effect = lower value 1.02 | S. cerevisiae deletion strains, locus YLR262C, strain YPT6 (second series), stronger effect = lower value 1 | S. cerevisiae deletion strains, locus YLR262C, strain YPT6, stronger effect = lower value 0.961 | S. cerevisiae deletion strains, locus YLR268W, strain sec22, stronger effect = lower value 0.958 | S. cerevisiae deletion strains, locus YLR320W, strain mms22, stronger effect = lower value 1.02 | S. cerevisiae deletion strains, locus YLR330W, strain CHS5, stronger effect = lower value 1.01 | S. cerevisiae deletion strains, locus YLR342W, strain FKS1 (second series), stronger effect = lower value 1.05 | S. cerevisiae deletion strains, locus YLR342W, strain FKS1, stronger effect = lower value 1.02 | S. cerevisiae deletion strains, locus YLR357W, strain rsc2, stronger effect = lower value 1.04 | S. cerevisiae deletion strains, locus YLR370C, strain arc18, stronger effect = lower value 1.02 | S. cerevisiae deletion strains, locus YLR371W, strain rom2, stronger effect = lower value 0.984 | S. cerevisiae deletion strains, locus YLR384C, strain iki3, stronger effect = lower value 1.01 | S. cerevisiae deletion strains, locus YLR418C, strain cdc73, stronger effect = lower value 0.944 | S. cerevisiae deletion strains, locus YML016C, strain PPZ1, stronger effect = lower value 1.02 | S. cerevisiae deletion strains, locus YML032C, strain rad52, stronger effect = lower value 0.968 | S. cerevisiae deletion strains, locus YML120C, strain ndi1, stronger effect = lower value 1.02 | S. cerevisiae deletion strains, locus YML124C, strain tub3, stronger effect = lower value 0.988 | S. cerevisiae deletion strains, locus YMR058W, strain fet3, stronger effect = lower value 1.02 | S. cerevisiae deletion strains, locus YMR078C, strain ctf18, stronger effect = lower value 1 | S. cerevisiae deletion strains, locus YMR125W, strain sto1, stronger effect = lower value 1.03 | S. cerevisiae deletion strains, locus YMR129W, stronger effect = lower value 1.02 | S. cerevisiae deletion strains, locus YMR205C, strain PFK2, stronger effect = lower value 1.02 | S. cerevisiae deletion strains, locus YMR223W, strain ubp8, stronger effect = lower value 1.01 | S. cerevisiae deletion strains, locus YMR231W, strain pep5, stronger effect = lower value 1.01 | S. cerevisiae deletion strains, locus YMR263W, strain SAP30, stronger effect = lower value 1.01 | S. cerevisiae deletion strains, locus YMR307W, strain GAS1, stronger effect = lower value 1.11 | S. cerevisiae deletion strains, locus YNL067W, strain RPL9B, stronger effect = lower value 1 | S. cerevisiae deletion strains, locus YNL071W, strain lat1, stronger effect = lower value 1.01 | S. cerevisiae deletion strains, locus YNL128W, strain TEP1, stronger effect = lower value 1.03 | S. cerevisiae deletion strains, locus YNL153C, strain GIM3, stronger effect = lower value 0.996 | S. cerevisiae deletion strains, locus YNL183C, strain NPR1, stronger effect = lower value 0.954 | S. cerevisiae deletion strains, locus YNL209W, strain ssb2, stronger effect = lower value 1.01 | S. cerevisiae deletion strains, locus YNL233W, strain BNI4, stronger effect = lower value 1.01 | S. cerevisiae deletion strains, locus YNL248C, strain rpa49, stronger effect = lower value 0.978 | S. cerevisiae deletion strains, locus YNL250W, strain rad50, stronger effect = lower value 0.994 | S. cerevisiae deletion strains, locus YNL271C, strain bni1, stronger effect = lower value 0.984 | S. cerevisiae deletion strains, locus YNL298W, strain CLA4, stronger effect = lower value 0.982 | S. cerevisiae deletion strains, locus YNL307C, strain MCK1, stronger effect = lower value 0.992 | S. cerevisiae deletion strains, locus YNL322C, strain KRE1 (second series), stronger effect = lower value 1.03 | S. cerevisiae deletion strains, locus YNL322C, strain KRE1, stronger effect = lower value 1.01 | S. cerevisiae deletion strains, locus YNR049C, strain mso1, stronger effect = lower value 1.03 | S. cerevisiae deletion strains, locus YNR052C, strain pop2, stronger effect = lower value 0.99 | S. cerevisiae deletion strains, locus YOL006C, strain TOP1, stronger effect = lower value 1.01 | S. cerevisiae deletion strains, locus YOL012C, strain htz1 0.599 | S. cerevisiae deletion strains, locus YOL147C, strain pex11, stronger effect = lower value 1 | S. cerevisiae deletion strains, locus YOR001W, strain rrp6, stronger effect = lower value 1.02 | S. cerevisiae deletion strains, locus YOR061W, strain CKA2, stronger effect = lower value 1.01 | S. cerevisiae deletion strains, locus YOR069W, strain VPS5, stronger effect = lower value 1.01 | S. cerevisiae deletion strains, locus YOR070C, strain gyp1, stronger effect = lower value 1.02 | S. cerevisiae deletion strains, locus YOR080W, strain dia2, stronger effect = lower value 1.04 | S. cerevisiae deletion strains, locus YOR083W, strain WHI5, stronger effect = lower value 0.998 | S. cerevisiae deletion strains, locus YOR106W, strain vam3, stronger effect = lower value 1.01 | S. cerevisiae deletion strains, locus YOR136W, strain idh2, stronger effect = lower value 0.981 | S. cerevisiae deletion strains, locus YOR144C, strain elg1, stronger effect = lower value 0.991 | S. cerevisiae deletion strains, locus YOR184W, strain ser1, stronger effect = lower value 0.983 | S. cerevisiae deletion strains, locus YOR231W, strain MKK1, stronger effect = lower value 0.963 | S. cerevisiae deletion strains, locus YOR265W, strain rbl2, stronger effect = lower value 1.02 | S. cerevisiae deletion strains, locus YOR270C, strain vph1, stronger effect = lower value 0.921 | S. cerevisiae deletion strains, locus YOR290C, strain snf2, stronger effect = lower value 1.01 | S. cerevisiae deletion strains, locus YOR316C, strain cot1, stronger effect = lower value 1 | S. cerevisiae deletion strains, locus YPL051W, strain arl3, stronger effect = lower value 1.02 | S. cerevisiae deletion strains, locus YPL055C, strain LGE1, stronger effect = lower value 1.01 | S. cerevisiae deletion strains, locus YPL078C, strain atp4, stronger effect = lower value 1.01 | S. cerevisiae deletion strains, locus YPL106C, strain sse1, stronger effect = lower value 1.1 | S. cerevisiae deletion strains, locus YPL240C, strain hsp82, stronger effect = lower value 1.01 | S. cerevisiae deletion strains, locus YPL241C, strain CIN2, stronger effect = lower value 1.01 | S. cerevisiae deletion strains, locus YPL256C, strain CLN2, stronger effect = lower value 0.975 | S. cerevisiae deletion strains, locus YPR119W, strain clb2, stronger effect = lower value 0.982 | S. cerevisiae deletion strains, locus YPR141C, strain kar3, stronger effect = lower value 0.989 | S. cerevisiae deletion strains, locus YPR163C, strain tif3, stronger effect = lower value 0.98 | S. cerevisiae deletion strains, locus YPR167C, strain met16, stronger effect = lower value 0.999 | S. cerevisiae deletion strains, strain wtn01, stronger effect = lower value 0.98 | S. cerevisiae strains, strain wild type, stronger effect = lower value 1.01
